Data on 14 molecules can be found in PubChem BioAssay (NCI).

This test in a line: NCI Yeast Anticancer Drug Screen. Data for the mlh1 rad18 strain (AID 175). As to conditions: S. cerevisiae mlh1 rad18 strain growth inhibition, active compounds read high. The protocol:
Growth inhibition of yeast strains with defined genetic alterations is measured as a screen for potential anti-cancer activity. Selected strains with alterations in DNA damage repair or cell cycle control were exposed to compounds and growth inhibition was measured relative to vehicle treated controls. The strain used in this assay is mlh1 rad18

Setting [1] is: at 5.0 µM (retest, dose inferred, filed as 0.5).
[2] abbreviates: at 50.0 µM (retest, dose inferred, filed as 5.0).

Each structure is given as a SMILES string. About 79,000 compounds went through this panel and 15% of them were active in at least one assay; those are over-represented in the sample as a whole. Unmarked numbers belong to inactive results. Activity calls are given as the source filed them. No stated cut-off is given here; in the data, active means growth inhibition above about 70%; inactive means the rest.

On to `CN(C)CC/C(=N\Nc1ccc(Cl)cc1Cl)c1ccccc1`, for which the growth inhibition by setting is: under setting [1], 96% (active); under setting [2], 100% (active); (at 50.0 µM) 99.2% (active).
Taken in the same sequence, the figures for `CC(=O)Oc1c(C2CCCCC2)cc([N+](=O)[O-])cc1[N+](=O)[O-]` were 97% (active), 98% (active) and 99.6% (active).
The matching figures for `Cn1cc(NC(=O)Nc2cc(C(=O)Nc3cc(C(=O)Nc4cc(S(=O)(=O)O)c5cc(S(=O)(=O)O)cc(S(=O)(=O)O)c5c4)n(C)c3)n(C)c2)cc1C(=O)Nc1cc(C(=O)Nc2cc(S(=O)(=O)O)c3cc(S(=O)(=O)O)cc(S(=O)(=O)O)c3c2)n(C)c1`: 26%, 83% (active) and 87% (active).
The matching figures for `COC1C(=[N+]=[N-])C(=O)NC(=O)N1C1OC(COC(c2ccccc2)(c2ccccc2)c2ccccc2)C(O)C1O` (configuration not stated): 15%, 15% and 66.6%.
Take `CC(CCCN(C)Cc1ccccc1)Nc1ccnc2cc(Cl)ccc12` (configuration not stated): the growth inhibition is 99% (active) under setting [1], 99% (active) under setting [2] and 98% (active) (at 50.0 µM).
With `FC(F)(F)c1nc(SCc2ccc(Cl)cc2)n[nH]1`, the growth inhibition under setting [1] was -3%, the growth inhibition under setting [2] is 13% and the growth inhibition (at 50.0 µM) is -17.8%.
The matching figures for `CC1CCCCC12C(C#N)(C#N)C2(C#N)C#N` (configuration not stated): 41%, 98% (active) and 99.3% (active).
Taken in the same sequence, the figures for `CC(CO)CCC(=O)C(C)C1C(=O)CC2CC3CC(O)CCC3(C)CC21C` (configuration not stated) were 16%, 89% (active) and 90.3% (active).
Taken in the same sequence, the figures for `O=S(=O)(O)CC[S][Sn]([S]CCS(=O)(=O)O)([c]1ccccc1)[c]1ccccc1` (tested in a mixture with another compound) were 94% (active), 96% (active) and 90.7% (active).
Turning to `CC(=O)NNc1nc(C)c(C(=O)NNC(=O)C(=O)Nc2c(C)cccc2C(C)C)s1`, the growth inhibition was -4% under setting [1], 74% (active) under setting [2] and 44.1% (at 50.0 µM).
Taken in the same sequence, the figures for `O=C(Nc1ccccc1[N+](=O)[O-])/C(=N/Nc1cccc(Cl)c1)c1c(O)c2ccccc2oc1=O` were 44%, 44% and 70% (active).
Taken in the same sequence, the figures for `C/C(=N\NC(=S)NC12CC3CC(CC(C3)C1)C2)c1ccccn1` were -7%, 97% (active) and 97.3% (active).
Taken in the same sequence, the figures for `CC(C)/C=C1\CCOC1=O` were 0%, 6% and 21.7%.
Regarding `NC1=NOC(=O)C1Cc1ccccc1` (configuration not stated), the growth inhibition is, setting by setting: under setting [1], -2%; under setting [2], -2%; (at 50.0 µM) 15.6%.
